Data from PubChem BioAssay (Tox21).
“And” between values parts separate entries of the source, which are not always exact repeats. Equal values may be shown once. Results filed as inconclusive are left out. Where a call stands in place of a potency, no number is given. Some compounds were tested as several samples or in several runs, with calls that do not always agree. The source made the active and inactive calls. Unless noted, calls come from the whole dose curve; as a rule, active = well fitted curve in the direction sought with a large enough effect in the repeat runs; inconclusive = weak or mixed curves; inactive = no such curve, though single readings can be large; an effect the other way counts as inactive or inconclusive.

Columns and labels:
[1] = qHTS assay to identify aromatase inhibitors - cell viability counter screen (AID 743084);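 note: cells stimulated with testosterone during compound exposure; nearly all actives have a fitted effect of over 55% in size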; note: potency is the fitted concentration of half-maximal effect
[2] = target: Aryl hydrocarbon receptor (Homo sapiens) (UniProt P35869); test: qHTS assay to identify small molecule that activate the aryl hydrocarbon receptor (AhR) signaling pathway (AID 743085); note: nearly all actives have a fitted effect of over 15% in size; note: potency is the fitted concentration of half-maximal effect;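 for activation: HG2L7.5c1 human HepG2 liver cells with stably integrated DRE-driven firefly reporter; series mostly up to about 70 µM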
Method in brief: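 Reporter assay in engineered HepG2 line HG2L7.5c1, whose plasmid carries twenty dioxin responsive elements upstream of firefly luciferase. Treatment lasted 24 h at 37C; ONE-Glo luminescence gauged induction.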

[3] = qHTS assay to identify small molecule that activate the aryl hydrocarbon receptor (AhR) signaling pathway - cell viability counter screen (AID 743086); note: nearly all actives have a fitted effect of over 45% in size; note: potency is the fitted concentration of half-maximal effect
Method in brief: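 HepG2-AhR-luc (HG2L7.5c1) cells, 4000/well, were preincubated 5 h at 37C, exposed to compound in qHTS format for 24 hr at 37C, then given CellTiter-Fluor for 30 min; viability was read as fluorescence in the reporter wells.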

[4] = qHTS assay to identify small molecule phospholipidosis (PLD) inducers (AID 1259344; active = well fitted curve in the direction sought with a large enough effect; an effect the other way counts as inactive or inconclusive)
Method in brief: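 Cells (HepG2, 900 per well) attach for 4 h, receive LipidTOX Red and compound together, incubate 24 h at 37 C, are fixed 30 min with paraformaldehyde/Hoechst, then imaged at one site per well.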

[5] = target: Nuclear receptor subfamily 1 group I member 2 (Rattus norvegicus) (UniProt Q9R1A7); test: Rat pregnane X receptor (rPXR) activation by small molecules, qHTS assay (AID 1346983); conditions: rPXR luciferase reporter cells, One-Glo luminescence, 24 h; max activation: stronger effect = higher value; note: nearly all actives have a fitted effect of over 20% in size; note: potency is the fitted concentration of half-maximal effect
Method in brief: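 Cell-based rPXR luciferase reporter assay, 2,000 cells per well, rested 5hr at 37 C before compound addition in DMSO, then 24 hr at 37 C. One-Glo reagent was added and luminescence read after 30 min at room temperature.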

[6] = target: Nuclear receptor subfamily 1 group I member 2 (Homo sapiens) (UniProt O75469); test: CYP3A4 induction through human pregnane X receptor (PXR) by small molecules, qHTS assay (AID 1346984); note: nearly all actives have a fitted effect of over 40% in size; note: potency is the fitted concentration of half-maximal effect
Method in brief: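 Read-out is luminescence after One-Glo addition, following a 3 hr, 37C incubation with Luciferin-IPA CYP3A4 substrate (3uM final). Before that, compounds were on DPX-2 cells (HepG2 co-transfected with PXR element plus CYP3A4-promoter luciferase) for 24 hr at 37C.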

[7] = target: Peroxisome proliferator-activated receptor gamma (Homo sapiens) (UniProt P37231); test: qHTS assay to identify small molecule agonists of the peroxisome proliferator-activated receptor gamma (PPARg) signaling pathway (AID 743094; active = well fitted activation curve with a large enough effect in the signal ratio in the repeat runs, not every such curve was filed as active; the % refers to the signal ratio)
Method in brief: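 Agonist activity was taken from a beta-lactamase reporter (FRET substrate, 1 h at room temperature) in HEK293H cells carrying a PPARg UAS-bla construct. Compounds in DMSO were incubated 17 h at 37C after a 5 h cell pre-incubation.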

[8] = target: Nuclear receptor subfamily 1 group I member 2 (Homo sapiens) (UniProt O75469); test: Human pregnane X receptor (PXR) activation by small molecules, qHTS assay (AID 1346985); note: nearly all actives have a fitted effect of over 40% in size; note: potency is the fitted concentration of half-maximal effect
Method in brief: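 DPX-2 cells (HepG2 co-transfected with a PXR response element and a CYP3A4-promoter luciferase construct) were seeded at 2,000 per well, rested 5 hr at 37C, then exposed to DMSO-dissolved compounds for 24 hr. Activation was read as luciferase luminescence.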

Nuclear receptor subfamily 1 group I member 2 (Rattus norvegicus), sequence (Q9R1A7 whole entry, looked up): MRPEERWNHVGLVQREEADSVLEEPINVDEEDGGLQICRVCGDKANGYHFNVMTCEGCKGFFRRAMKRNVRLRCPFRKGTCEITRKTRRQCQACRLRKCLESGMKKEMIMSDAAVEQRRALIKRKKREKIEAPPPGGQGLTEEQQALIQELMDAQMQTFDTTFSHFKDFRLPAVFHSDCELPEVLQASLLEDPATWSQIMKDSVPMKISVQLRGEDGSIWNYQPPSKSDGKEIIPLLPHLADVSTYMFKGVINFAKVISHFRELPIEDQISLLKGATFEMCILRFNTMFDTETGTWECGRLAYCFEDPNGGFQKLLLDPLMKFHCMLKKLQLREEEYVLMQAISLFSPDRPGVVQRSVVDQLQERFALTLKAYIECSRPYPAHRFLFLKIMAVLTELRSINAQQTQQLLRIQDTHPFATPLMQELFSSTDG
Aryl hydrocarbon receptor (Homo sapiens), sequence (P35869 whole entry, looked up): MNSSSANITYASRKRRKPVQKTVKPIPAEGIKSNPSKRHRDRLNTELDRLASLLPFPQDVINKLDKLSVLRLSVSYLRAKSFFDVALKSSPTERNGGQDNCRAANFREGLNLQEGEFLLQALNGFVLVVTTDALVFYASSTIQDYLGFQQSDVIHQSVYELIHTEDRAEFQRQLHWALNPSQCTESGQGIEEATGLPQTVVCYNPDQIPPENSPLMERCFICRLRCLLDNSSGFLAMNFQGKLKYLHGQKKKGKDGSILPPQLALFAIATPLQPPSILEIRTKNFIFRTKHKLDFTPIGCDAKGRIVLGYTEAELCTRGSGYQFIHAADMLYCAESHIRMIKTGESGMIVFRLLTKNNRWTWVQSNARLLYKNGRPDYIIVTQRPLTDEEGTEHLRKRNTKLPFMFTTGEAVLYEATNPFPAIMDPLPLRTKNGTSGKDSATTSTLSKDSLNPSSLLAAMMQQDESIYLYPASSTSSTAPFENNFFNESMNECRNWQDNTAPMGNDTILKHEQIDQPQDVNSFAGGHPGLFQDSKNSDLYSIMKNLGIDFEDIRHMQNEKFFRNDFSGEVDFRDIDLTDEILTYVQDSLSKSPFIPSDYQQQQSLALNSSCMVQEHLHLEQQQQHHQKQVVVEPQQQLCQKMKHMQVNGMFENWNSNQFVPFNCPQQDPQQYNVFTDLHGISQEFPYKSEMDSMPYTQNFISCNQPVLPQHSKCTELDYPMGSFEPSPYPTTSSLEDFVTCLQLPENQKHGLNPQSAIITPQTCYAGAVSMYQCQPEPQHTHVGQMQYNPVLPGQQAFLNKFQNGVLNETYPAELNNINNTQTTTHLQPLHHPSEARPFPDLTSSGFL
Peroxisome proliferator-activated receptor gamma (Homo sapiens), sequence (P37231 whole entry, looked up): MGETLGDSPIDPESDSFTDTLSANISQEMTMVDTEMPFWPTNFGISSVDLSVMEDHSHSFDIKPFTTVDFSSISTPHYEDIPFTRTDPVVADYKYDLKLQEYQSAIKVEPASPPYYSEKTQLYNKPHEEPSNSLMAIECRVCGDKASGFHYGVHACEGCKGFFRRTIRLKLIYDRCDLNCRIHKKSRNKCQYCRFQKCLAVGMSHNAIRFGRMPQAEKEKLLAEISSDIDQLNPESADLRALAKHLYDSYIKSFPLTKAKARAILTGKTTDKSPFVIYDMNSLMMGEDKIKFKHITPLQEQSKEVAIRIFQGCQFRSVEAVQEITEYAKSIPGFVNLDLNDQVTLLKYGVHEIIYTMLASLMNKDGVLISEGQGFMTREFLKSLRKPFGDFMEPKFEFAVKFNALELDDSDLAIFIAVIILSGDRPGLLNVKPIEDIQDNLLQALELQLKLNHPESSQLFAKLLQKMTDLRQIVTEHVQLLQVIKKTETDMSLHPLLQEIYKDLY

Row | Structure (SMILES) | Potency [1] | Potency [2] | Potency [3] | Potency [4] | Potency [5] | Potency [6] | Potency [7] | max activation [5] | Potency [8]
1 | CCC(=O)O[C@]1(C(=O)CCl)[C@@H](C)C[C@H]2[C@@H]3C[C@H](F)C4=CC(=O)C=C[C@]4(C)[C@@]3(F)[C@@H](O)C[C@@]21C | inactive | 3.35 µM (active) | inactive | inactive | 0.447 µM (active) | 1.58 µM (active) | – | – | –
2 | CC1CC(OC(=O)C(O)c2ccccc2)CC(C)(C)C1 (configuration not stated) | – | – | inactive | inactive | – | inactive | inactive | -1.68% (inactive) | –
3 | CC(C)[C@@H](C)/C=C/[C@@H](C)[C@H]1CC[C@H]2/C(=C/C=C3\C[C@@H](O)CC[C@@H]3C)CCC[C@]12C | inactive | inactive | inactive | inactive | – | – | inactive | -0.157% (inactive) | inactive
4 | COc1cc2c(cc1OC)CC(=O)N(CCCN(C)C[C@H]1Cc3cc(OC)c(OC)cc31)CC2 | inactive | inactive | inactive | inactive | – | inactive | inactive | -0.416% (inactive) | –
5 | CC1CCC(NC(=O)N(CCCl)N=O)CC1 (configuration not stated) | inactive | – | inactive | inactive | 5.01 µM (active) | inactive | inactive | – | –
6 | C=CCN1CCCC1CNC(=O)c1cc(S(N)(=O)=O)cc(OC)c1OC (configuration not stated) | inactive | inactive | inactive | inactive | – | 14.1 µM (active) | inactive | -5.9% (inactive) | –
7 | C=C1CC[C@H](O)CC1=C/C=C1\CCC[C@]2(C)[C@@H]([C@H](C)CC[C@@H](O)C(C)(C)O)CC[C@@H]12 | inactive | – | inactive | inactive | – | inactive | – | 5.8% (inactive) | –
8 | CCCOc1ccc2nc(NC(=O)OC)sc2c1 | inactive | 4.22 µM (active) | inactive | inactive | 2.51 µM (active) | inactive | inactive | – | –
9 | CN1CCN2c3ncccc3Cc3ccccc3C2C1 (configuration not stated) | – | – | inactive | inactive | – | 15.8 µM (active) | – | -0.13% (inactive) | –
10 | CC(=O)N[C@@H](C=O)[C@@H](O)[C@H](O)[C@H](O)CO | inactive | inactive | inactive | inactive | – | – | inactive | -0.914% (inactive) | inactive
11 | C#C[C@]1(O)CC[C@H]2[C@@H]3CCC4=C(CCC(=O)C4)[C@H]3CC[C@@]21C | inactive | inactive | inactive | inactive | – | – | – | 5.01% (inactive) | inactive
12 | CCN(CC)CCOc1ccc2nc(N(C)C)sc2c1 | inactive | – | inactive | inactive | – | inactive | – | 2.91% (inactive) | –
13 | CC[C@@H](C(=O)[C@@H](C)[C@@H](O)[C@H](C)[C@@H]1O[C@@H]([C@@H](CC)C(=O)O)CC[C@@H]1C)[C@H]1O[C@]2(C=C[C@@H](O)[C@]3(CC[C@@](C)([C@H]4CC[C@](O)(CC)[C@H](C)O4)O3)O2)[C@H](C)C[C@@H]1C | inactive | inactive | – | inactive | – | – | – | -12.1% (inactive) | inactive
14 | CC(CN1c2ccccc2Sc2cccnc21)N(C)C (configuration not stated) | inactive | inactive | – | inactive | – | 3.98 µM (active) | inactive | -2.44% (inactive) | –
15 | OC[C@@H](O)C(O)[C@H](O)CO | inactive | inactive | inactive | inactive | – | inactive | inactive | -1.82% (inactive) | –
16 | CCC[C@@H]1C[C@@H](C(=O)N[C@@H]([C@H]2O[C@H](SC)[C@H](O)[C@@H](O)[C@H]2O)[C@H](C)Cl)N(C)C1 | inactive | inactive | – | inactive | – | – | – | 7.71% (inactive) | inactive
17 | CC(=C\c1ccccc1)/C=C1/SC(=S)N(CC(=O)O)C1=O | inactive | inactive | inactive | inactive | – | inactive | – | 4.01% (inactive) | –

Row | Structure (SMILES) | Potency [1] | Potency [2] | Potency [3] | Potency [4] | Potency [5] | Potency [6] | Potency [7] | max activation [5] | Potency [8]
18 | COC(=O)[C@H]1[C@H]2C[C@@H]3c4[nH]c5ccccc5c4CCN3C[C@H]2C[C@@H](OC(=O)c2cc(OC)c(OC)c(OC)c2)[C@@H]1OC | 6.68 µM (active) and inactive | 13.3 µM (active) and 6.68 µM (active) | inactive | inactive | – | – | – | -18.7% (inactive) | inactive
19 | CNc1cc(OC)c(C(=O)N[C@H]2CCN(Cc3ccccc3)[C@H]2C)cc1Cl | inactive | inactive | – | inactive | – | inactive | inactive | -1.71% (inactive) | –
20 | CC(C)[C@@H](N)C(=O)O | inactive | inactive | inactive | inactive | – | – | inactive | 2.42% (inactive) | inactive
21 | CO[C@H]1C[C@@H]2CC[C@@H](C)[C@@](O)(O2)C(=O)C(=O)N2CCCC[C@H]2C(=O)O[C@H]([C@H](C)C[C@@H]2CC[C@@H](OC(=O)C(C)(CO)CO)[C@H](OC)C2)CC(=O)[C@H](C)/C=C(\C)[C@@H](O)[C@@H](OC)C(=O)[C@H](C)C[C@H](C)/C=C/C=C/C=C/1C | inactive | inactive | inactive | inactive | – | – | inactive | 0.976% (inactive) | inactive
22 | CSc1nc2cc(Oc3cccc(Cl)c3Cl)c(Cl)cc2[nH]1 | inactive | – | inactive | inactive | – | inactive | inactive | -0.842% (inactive) | –
23 | C#C[C@]1(O)CC[C@H]2[C@@H]3CCC4=CCCC[C@@H]4[C@H]3C(=C)C[C@@]21CC | inactive | inactive | inactive | inactive | – | inactive | inactive | -4.59% (inactive) | –
24 | C#C[C@]1(O)CC[C@H]2[C@@H]3CCC4=CC(=O)CC[C@@H]4[C@H]3C(=C)C[C@@]21CC | inactive | inactive | inactive | inactive | 7.94 µM (active) | inactive | inactive | – | –
25 | CN(C)C=Nc1c(I)cc(I)c(CCC(=O)O)c1I | inactive | inactive | inactive | inactive | – | – | – | -2.71% (inactive) | 14.1 µM (active)
26 | CCCC(=O)Nc1c(I)cc(I)c(CC(CC)C(=O)O)c1I (configuration not stated) | – | – | – | inactive | – | 22.4 µM (active) | inactive | -4.56% (inactive) | –
27 | O=C(O)CC/C=C\CC[C@@H]1[C@@H](N2CCCCC2)[C@@H](O)C[C@@H]1OCc1ccc(-c2ccccc2)cc1 | inactive | inactive | inactive | inactive | – | – | inactive | -6.46% (inactive) | inactive
28 | Cc1cc(-c2ccc(N=Nc3c(S(=O)(=O)O)cc4cc(S(=O)(=O)O)cc(N)c4c3O)c(C)c2)ccc1N=Nc1c(S(=O)(=O)O)cc2cc(S(=O)(=O)O)cc(N)c2c1O | 13.3 µM (active) | inactive | 15 µM (active) | inactive | – | – | inactive | -20.2% (inactive) | inactive
29 | C=CC1=C(C)C2=CC3=NC(=C(CC(=O)[O-])C4=NC(=C(C)C4=C([O-])[O-])C=c4[n-]c(c(C)c4CC)=CC1=N2)C(CCC(=O)[O-])C3C.[Cu+2].[Na+].[Na+].[Na+] (configuration not stated) | 23.7 µM (active) | – | 23.7 µM (active) | inactive | – | – | inactive | -0.69% (inactive) | inactive
30 | Nc1nc2[nH]cc(CCc3ccc(C(=O)N[C@@H](CCC(=O)O)C(=O)O)cc3)c2c(=O)[nH]1 | inactive | inactive | inactive | inactive | – | – | inactive | -1.09% (inactive) | inactive
31 | O=C(NNCS(=O)(=O)O)c1ccncc1 | inactive | – | inactive | inactive | – | – | inactive | -0.625% (inactive) | inactive
32 | CCOC(=O)O[C@]1(C(=O)COC(=O)CC)CC[C@H]2[C@@H]3CCC4=CC(=O)C=C[C@]4(C)[C@H]3[C@@H](O)C[C@@]21C | inactive | inactive | inactive | inactive | – | – | inactive | 13.1% (inactive) | inactive
33 | N[C@H](CC(=O)O)C(=O)O | inactive | inactive | inactive | inactive | – | – | – | 2.19% (inactive) | –
